Screens as filed in PubChem.
This is a sample that favours compounds with a hit; in the whole collection about 2.3% have one here.
Mcl1-Noxa inh – Mcl-1/Noxa binding inhibitors, primary screen, biochemical, TR-FRET, 1536-well; TR-FRET Mcl-1/Noxa peptide binding, 2 h; inhibition, % at 21.7 µM; hit rate 1.5% among 220,000; AID 1022, 2008;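 active = compounds that cut the protein-peptide binding signal by more than 50% relative to plate controls in a single-dose test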;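 note: His-tagged Mcl-1 with rhodamine Noxa BH3 peptide and terbium anti-His antibody; 0% = Mcl-1 plus Noxa peptide wells and 100% = peptide-only wells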
Mcl-1 Bim block – inhibitors of Bim peptide binding to Mcl-1, primary screen, biochemical, bead-based flow cytometry, multiplex; inhibition, % at 10 µM; hit rate 0.1% among 190,000; Induced myeloid leukemia cell differentiation protein Mcl-1 (Homo sapiens), Q07820; AID 1009, 2008; Bim peptide-Mcl-1 binding; in the data active = inhibition above about 40%;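 note: 0% = no compound tracer wells and 100% = peptide blocker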
GLD-1 TGE inh – GLD-1/TGE RNA complex disruptors, primary screen, biochemical, fluorescence polarization; Female germline-specific tumor suppressor gld-1 (Caenorhabditis elegans), Q17339; purified GLD-1 + fluorescein TGE RNA; inhibition, % at 5.96 µM; hit rate 0.44% among 320,000; AID 2280, 2010;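 active = percent inhibition above a per-plate cutoff, the plate mean of test compounds plus 3 SD, cut at about 30% in these data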;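 note: 0% = DMSO wells with GLD-1 and probe and 100% = wells lacking GLD-1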
Target sequence (Q17339 whole entry, looked up): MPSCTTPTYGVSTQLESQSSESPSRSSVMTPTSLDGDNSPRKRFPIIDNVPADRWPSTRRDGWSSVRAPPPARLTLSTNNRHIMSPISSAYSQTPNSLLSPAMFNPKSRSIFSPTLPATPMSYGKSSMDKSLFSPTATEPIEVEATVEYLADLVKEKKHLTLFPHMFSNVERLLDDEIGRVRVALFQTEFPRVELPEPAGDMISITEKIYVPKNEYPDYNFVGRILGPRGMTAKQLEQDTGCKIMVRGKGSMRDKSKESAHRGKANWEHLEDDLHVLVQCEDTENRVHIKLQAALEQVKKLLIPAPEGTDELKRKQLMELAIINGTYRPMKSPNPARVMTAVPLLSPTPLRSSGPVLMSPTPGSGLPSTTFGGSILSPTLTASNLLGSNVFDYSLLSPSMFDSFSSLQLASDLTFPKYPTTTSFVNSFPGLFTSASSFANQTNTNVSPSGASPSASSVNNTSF
Bcl-xL primary – inhibitors of human Bcl-xL, primary screen, biochemical, fluorescence polarization, HTS. Bcl-2-like protein 1 (Homo sapiens), Q07817. GST-Bcl-xL / FITC-Bim BH3 peptide fluorescence polarization. inhibition, % at 10.9 µM. hit rate 0.7% among 320,000. AID 2129, 2009;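 active = inhibition above the mean of all tested compounds plus 3 SD, cutoff set per campaign, cut at about 30% in these data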;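 note: 0% = DMSO wells and 100% = unlabeled Bim-BH3 peptide competitor; inhibitors lower millipolarization by displacing the labeled peptide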
Mcl1 Bid PPI – Mcl-1/Bid binding inhibitors, primary screen, biochemical, TR-FRET, 1536-well. Induced myeloid leukemia cell differentiation protein Mcl-1 (Homo sapiens), Q07820. TR-FRET Mcl-1/Bid-Dy647 peptide binding. inhibition, % at 21.7 µM. hit rate 0.97% among 220,000. AID 1021, 2008;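 active = compounds that cut the binding signal by more than half at the single screening dose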;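 note: His-tagged Mcl-1 with europium anti-His antibody binding Bid BH3 peptide; 0% = Mcl-1 plus peptide wells and 100% = peptide-only wells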
MCL1 BIM primary – inhibitors of MCL1 binding to BIM-BH3, primary screen, biochemical, fluorescence polarization; hit rate 0.68% among 320,000; inhibition, % at 10.9 µM; GST-MCL1 / FITC-Bim-BH3 fluorescence polarization; Induced myeloid leukemia cell differentiation protein Mcl-1 (Homo sapiens), Q07820;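 active = inhibition above the mean inhibition of all tested compounds plus 3 SD, set per campaign, cut at about 40% in these data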;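 note: 0% = DMSO wells and 100% = unlabeled Bim-BH3 peptide control; higher means more loss of mP so more displacement of Bim peptide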
Active calls of the source: *; x = not tested or not shown.

SMILES	Mcl1-Noxa inh	Mcl-1 Bim block	GLD-1 TGE inh	Bcl-xL primary	Mcl1 Bid PPI	MCL1 BIM primary
O=C(C[C@@H]1C/C=C\CCC(=O)O[C@H](c2ccccc2)CNC1=O)N[C@H](CO)Cc1ccccc1	x	x	-1	x	x	x
NC(=O)[C@@H]1CCCN1Cc1nc(-c2cccs2)no1	54*	-3	-7	4	-46	4
CN(C)c1ccc(/C=C/C(=O)c2cccc(Br)c2)cc1	-16	-3	-21	46*	-22	14
Cc1csc(NC(=O)CSc2nc3sc(C)c(C)c3c(=O)[nH]2)n1	-118	-4	-8	-3	63*	-10
O=C(NCCCc1ccccc1)c1ccc(-n2cncn2)c([N+](=O)[O-])c1	x	x	8	2	x	3
CCN(CC)c1ccc(NC(=O)CCCCCN2C(=O)c3ccccc3C2=O)cc1	63*	0	0	7	-2	7
COc1cc(/C=C(\C#N)C(=O)c2c[nH]c3ccccc23)cc(OC)c1O	70*	3	-51	-30	46	-51
Cc1cc(C)c(S(=O)(=O)Nc2cc(SCC(=O)O)c(O)c3ccccc23)cc1C	82*	0	12	19	29	27
Cc1ccc(S(=O)(=O)N2CCN(C(=O)Cn3c(=O)oc4ccccc43)CC2)c(C)c1	x	x	3	5	x	0
COc1ccc(C(CC(=O)N2CCCC(C)C2)c2c(OC)cc(OC)c3c(-c4ccccc4)cc(=O)oc23)cc1 (stereo unspecified)	59*	x	9	1	-103	20
CC(C)NC(=O)Nc1ccc2c(c1)C(=O)N([C@H](C)CO)C[C@H](C)[C@@H](CN(C)S(=O)(=O)c1cn(C)cn1)O2	x	x	-1	x	x	x
CCOC(=O)C1=C(O)/C(=C\c2cc(C)n(-c3ccccc3F)c2C)N=C1C	-4	-2	29	48*	-21	37
O=C(Nc1ccc2ccccc2c1)c1cn(-c2ccccc2)nc1-c1cccs1	-34	-2	8	0	-13	-3
Cc1cccn2c(=O)c3cc(C(=O)NC4CCCC4)n(C)c3nc12	x	x	8	3	x	2
O=C(c1ccco1)N1CCN(Cc2nc3ccccc3[nH]2)CC1	x	x	2	x	x	x
COc1ccc(NC(=O)/C(C#N)=C\c2ccc(N3CCOCC3)o2)cc1	-1	-9	-266	-176	-44	-270
Cc1ccccc1CNC(=O)Nc1cccs1	52*	0	1	9	-24	17
Cc1ccc(/C=c2/sc3n(c2=O)CCCN=3)o1	26	15	6	9	-22	-3
Cc1nc(C)c(C(=O)Nc2nc3c(C)cccc3s2)o1	91*	0	11	19	-19	37
Cc1cc(-c2n[nH]c(=S)n2/N=C/c2ccc(Cl)c([N+](=O)[O-])c2)n[nH]1	12	-12	-1	-25	-96	-17
Cc1ccc(C2=NC(=O)/C(=C/c3cc(O)c(O)c(Br)c3)S2)cc1	95*	1	x	x	-4	x
NC(=O)COC(=O)c1c2c(nc3ccccc13)CCC2	57*	0	15	26	-31	29
Cc1cc(CNC(=O)COC(=O)c2ccc(Cl)c(N)c2)cc(C)c1O	x	x	11	-5	x	-7
CC1CC(C)CN(S(=O)(=O)c2ccc3c(c2)CCN3C(=O)C2CC2)C1 (stereo unspecified)	x	x	-1	-4	x	-2
O=C(Nc1ccccc1N1CCCCC1)c1ccc(-c2cc(Cl)ccc2Cl)o1	x	x	4	2	x	0
SMILES	Mcl1-Noxa inh	Mcl-1 Bim block	GLD-1 TGE inh	Bcl-xL primary	Mcl1 Bid PPI	MCL1 BIM primary
COc1cccc(Oc2nc(N)ncc2[N+](=O)[O-])c1	x	x	0	-1	x	-3
OC(CN1CCN(c2ncc(C(F)(F)F)cc2Cl)CC1)c1ccccc1 (stereo unspecified)	x	x	8	-2	x	-7
COC(=O)c1cc(C(=O)OC)cc(N2C(=O)CC(Sc3nc(C)cc(C)n3)C2=O)c1 (stereo unspecified)	8	2	2	5	-11	5
Cc1cc2c(c(=O)n1Cc1ccco1)C(c1cccnc1)C(C#N)=C(N)O2 (stereo unspecified)	0	0	23	47*	-89	45*
O=c1c2ccccc2sc2ccc(NCCCN3CCOCC3)cc12	x	x	36*	15	x	19
CC(C)(C)N=C1NN=C(c2cc3ccccc3o2)CS1	71*	-4	9	14	-11	15
CC(C)C[C@H](NC(=O)N1CCn2c1nc1ccccc12)C(=O)NCc1ccc2c(c1)OCO2	x	x	5	0	x	-5
CC1(C)CC(=O)C(C=NCCN2CCN(C(=O)c3ccccc3)CC2)=C(O)C1	13	0	8	1	-20	3
Cc1cc(O)cc2c1C(=O)/C(=C/c1ccco1)O2	x	x	50*	63*	x	48*
CC1=NN(c2ccccc2)C(=O)/C1=C\c1cn(-c2ccccc2)nc1C	-1	-6	9	2	68*	-6
Cc1ccc(-n2c(=O)c3sccc3n(CC(=O)N3CCCC3)c2=O)cc1	-10	0	-7	-1	-9	-3
CC(c1nc2ccccc2c(=O)[nH]1)N1CCCN(S(=O)(=O)c2ccc(F)cc2)CC1 (stereo unspecified)	x	x	3	2	x	1
COc1ccc(/C=C2\C(=O)NC(=S)N2C(=O)c2ccc(F)cc2)cc1	64*	-9	-133	-84	81*	-165
CCOC(=O)N1CCN(Cc2c(F)cccc2F)CC1	28	-3	-4	2	52*	-2
Cc1ccc(S(=O)(=O)CCC(=O)OCc2ccc(Cl)c(Cl)c2)cc1	11	0	6	-2	55*	-6
CN1CCc2c(OCC(=O)N3N=C(c4cccs4)CC3c3ccc(F)cc3)cccc2C1=O (stereo unspecified)	10	-4	3	2	54*	5
CN1CCc2c(sc3c2C(=O)NC(c2cccs2)N3)C1 (stereo unspecified)	11	0	-31	32*	-18	33
COc1cccc(N2C(=O)Nc3ccc(Br)cc3C2(O)C(=O)NCCCOC(C)C)c1 (stereo unspecified)	x	x	1	1	x	5
COc1cc(/C=N/N2C(=O)c3ccccc3C2=O)ccc1O	27	0	-2	3	-34	7
CC(Sc1nc(N2CCOCC2)c2c(c1C#N)CC(C)(C)OC2)C(=O)O (stereo unspecified)	x	x	-10	31*	x	-5
O=C(c1ccco1)N1CCN(C(c2ccc(Cl)cc2)c2nnnn2CC2CCCO2)CC1 (stereo unspecified)	15	-6	6	2	55*	7
CN(C)CCOc1ccccc1C(C)(C)C	33	-7	2	8	63*	4
COc1cccc(C2C=C(c3cccs3)Nc3ncnn32)c1OC (stereo unspecified)	14	4	16	15	-36	16
